From PubChem BioAssay (NCATS)
Values joined by “and” are separate entries in the source; they are usually repeats but may differ in a detail not shown here. Identical values can stand only once. Results filed as inconclusive are left out. Where a call stands in place of a potency, no number is given. A number with no mark means an inactive call. Active and inactive are the calls of the source. Calls follow the shape of the dose curve; as a rule, active = well fitted inhibition curve with a large enough effect; inconclusive = small, poorly fitted or top-dose-only effect; inactive = flat fitted curve, though single readings scatter.

assay: Primary qHTS for inhibitors of nuclear receptor binding SET domain protein 2 (NSD2) in an isogenic RCH-ACV NSD2 p.E1099K mutant (9B) (AID 1645876); conditions: RCH-ACV (leukaemia line) NSD2 E1099K (9B) viability, CellTiter-Glo, 72 h; series mostly up to 44.9 µM; also: nearly all actives have a fitted effect of over 70% in size
Potency is read from the fitted curve at half-maximal effect.

Row | SMILES | Potency | activity change, negative = viability loss
1 | C/C(O)=C(\C#N)C(=O)Nc1cc(Br)ccc1Br | inactive | –
2 | Cn1ncnc1COc1nn2c(-c3c(F)cccc3F)nnc2cc1C1CCC1 | inactive | –
3 | COC(=O)C1(C)CCC(O)C2(C)c3cc(O)c(C(C)C)cc3C(O)C(OC(C)=O)C12 (stereo not drawn) | inactive | –
4 | N#C[C@@H](O[C@@H]1O[C@H](CO[C@@H]2O[C@H](CO)[C@@H](O)[C@H](O)[C@H]2O)[C@@H](O)[C@H](O)[C@H]1O)c1ccccc1 | inactive | –
5 | CC(=O)OC1CC(O)C(C)(C)C2CC(OC(C)=O)C3(C)C(CCC4(C)C(c5ccoc5)C(=O)C5OC543)C12C (stereo not drawn) | inactive | –
6 | CCN1CC2(COC)C3[C@@H](OC)C4C1C3(C1C[C@]3(O)[C@H](OC(=O)c5ccccc5)C1[C@]4(OC(C)=O)[C@@H](O)[C@@H]3OC)[C@H](OC)C[C@H]2O (stereo partly drawn) | inactive | –
7 | CN1[C@@H]2CC[C@H]1CC(OC(=O)C1C=Nc3ccccc31)C2 (stereo partly drawn) | inactive | –
8 | C[C@@]1(C(=O)O)CC[C@]2(C)CC[C@]3(C)C4=CC(=O)c5cc(O)c(O)cc5[C@]4(C)CC[C@@]3(C)[C@@H]2C1 | inactive | –
9 | C=CC(C)(C)c1[nH]c2cccc3c2c1C[C@@H]1[C@@H]3[C@@H](OC(C)=O)[C@H](C)CN1C | inactive | –
10 | CC(C)(C)c1cc(C(C)(C)C)c2c(c1)C(O)(C(F)(F)F)C(=O)O2 (stereo not drawn) | inactive | –
11 | CCOc1ccccc1-n1c(C(C)N2CCN(C(=O)COc3ccc(Cl)cc3)CC2)nc2ccccc2c1=O (stereo not drawn) | 916 nM (active) and 662 nM (active) | –
12 | CC(C)C1(OO)C=C2C(=O)CC3C(C)(C(=O)O)CCCC3(C)C2CC1 (stereo not drawn) | inactive | –
13 | C/C(=C\c1csc(C)n1)[C@@H]1C[C@@H]2O[C@]2(C)CCC[C@H](C)[C@H](O)[C@@H](C)C(=O)C(C)(C)[C@@H](O)CC(=O)O1 | 6.6 nM (active) | –
14 | COC(=O)N1CCN(C(=O)Cc2ccc(Cl)c(Cl)c2)[C@@H](CN2CCCC2)C1 | inactive | –
15 | COC(=O)C12C(=O)C(C)(O)C(=O)C1(C)C(C)=CC1C34CCC(OC3=O)C(C)(CO)C4CCC12C (stereo not drawn) | inactive | –
16 | CCN1C[C@]2(COC(=O)c3ccccc3N3C(=O)C[C@H](C)C3=O)CC[C@H](OC)[C@@]34[C@@H]5C[C@H]6[C@H](OC)[C@@H]5[C@](O)(C[C@@H]6OC)[C@](O)([C@@H](OC)[C@H]23)[C@@H]14 | inactive | –
17 | COC1C(O)C(C)OC(OC2C(CO)O[C@@H](O[C@@H]3CC4CCC5C(CC[C@]6(C)[C@@H](C7=CC(=O)OC7)CC[C@]56O)[C@@]4(C)[C@H](O)C3)C(O)C2O)C1O (stereo partly drawn) | 430 nM (active) | –
18 | C=C[C@H]1[C@H](O[C@@H]2O[C@H](CO)[C@@H](O)[C@H](O)[C@H]2O)OC=C2C(=O)OCC[C@H]21 | inactive | –
19 | C[C@H]1O[C@@H](O[C@H]2C[C@@H](O)[C@]3(CO)C4C(CC[C@]3(O)C2)[C@@]2(O)CC[C@H](C3=CC(=O)OC3)[C@@]2(C)C[C@H]4O)[C@@H](O)[C@@H](O)[C@H]1O (stereo partly drawn) | 153 nM (active) | –
20 | C=CC(C)(O)CC/C=C(\C)C(=O)O[C@H]1[C@H](O)[C@@H](CO)O[C@@H](OC(=O)[C@]23CCC(C)(C)CC2C2=CCC4[C@@]5(C)CC[C@H](O[C@@H]6O[C@H](CO[C@@H]7OC[C@H](O)[C@H](O)[C@H]7O[C@@H]7OC[C@@H](O)[C@H](O)[C@H]7O)[C@@H](O)[C@H](O)[C@H]6O)C(C)(C)C5CC[C@@]4(C)[C@]2(C)CC3)[C@@H]1OC1OC(C)C(O[C@@H]2OC[C@@H](O)[C@H](O[C@@H]3OC[C@@H](O)[C@H](O)[C@H]3O)[C@H]2O)C(O)C1O (stereo partly drawn) | – | -17.9% [at 9.23 µM]
21 | CN1[C@H]2C[C@H](OC(=O)[C@H](CO)c3ccccc3)C[C@@H]1[C@@H](O)C2 | inactive | –
22 | COc1c(C(C)C)cc2c(c1O)[C@@]1(C(=O)O)CCCC(C)(C)C1CC2 (stereo partly drawn) | inactive | –
23 | CC(=O)O[C@H]1C[C@@H](OC(C)=O)C(C)(C)C2C[C@@H](O)[C@]3(C)C(CC[C@@]4(C)[C@H](C5=CC(=O)OC5O)C[C@H]5O[C@]543)[C@]21C (stereo partly drawn) | inactive | –
24 | COCC1OC(=O)c2coc3c2C1(C)C1=C(C3=O)C2CCC(=O)C2(C)CC1O (stereo not drawn) | inactive | –
25 | CO[C@H]1[C@H](O)[C@H](O[C@H]2CC[C@]3(C)C4CC[C@]5(C)[C@H](C6=CC(=O)OC6)CC[C@]5(O)C4CC[C@@H]3C2)O[C@@H](C)[C@@H]1O (stereo partly drawn) | 22.4 nM (active) | –
26 | COc1cc2c(cc1OC)[C@@]13CCN4CC5=CCO[C@H]6CC(=O)N2[C@H]1[C@H]6[C@H]5C[C@H]43 | inactive | –
27 | C[C@H]1C(=O)O[C@H]2[C@H](O)[C@]34C5OC(=O)[C@]3(O[C@@H]3OC(=O)[C@H](O)C34[C@H](C(C)(C)C)[C@H]5O)C12O (stereo partly drawn) | inactive | –
28 | CN1C(=O)c2ccccc2NC(=O)C1Cc1ccccc1 (stereo not drawn) | inactive | –
